# According to the antibiotic and cytotoxicity screens of Wong et al. (2023):
# Out of some 39,000 compounds screened, about 3,300 (8.5%) were called active. The sample as a whole holds a higher share of actives than the screen did.
# System: HepG2
# Experiment: cytotoxicity call (relative viability < 0.9)
# Conditions: 10 µM
row,Structure (SMILES),cytotoxicity call
1,C[C@@H]1CN([C@H](C)CO)C(=O)c2cc(NS(=O)(=O)c3ccc(Cl)cc3)ccc2O[C@@H](C)CCCCO[C@@H]1CN(C)Cc1ccccc1,inactive
2,CC(C)(C)N1C[C@H](C(=O)O)CC1=O,inactive
3,CN(C)C(=O)c1ccc(-c2ccc3n(c2=O)C[C@@H]2[C@@H](CO)[C@H](C(=O)NCCc4ccccc4)N[C@H]32)cc1,inactive
4,C[C@@H]1CN([C@H](C)CO)C(=O)c2cc(NC(=O)CCCN(C)C)ccc2O[C@@H]1CN(C)S(=O)(=O)c1cccs1,inactive
5,Cc1ccc(S(=O)(=O)N(C)C[C@@H]2Oc3ccc(NC(=O)Nc4ccc(C(F)(F)F)cc4)cc3CC(=O)N([C@@H](C)CO)C[C@H]2C)cc1,active
6,C[C@@H]1CN([C@@H](C)CO)C(=O)c2cc(C#CC3CCCC3)cnc2O[C@H]1CN(C)S(=O)(=O)c1cccc(F)c1,active
7,C[C@@H]1CN([C@@H](C)CO)C(=O)c2cccc(NC(=O)Nc3ccc4c(c3)OCO4)c2O[C@@H]1CN(C)Cc1ccc(Cl)c(Cl)c1,inactive
8,COc1ccc(CN(C)C[C@@H]2OCCCC[C@H](C)Oc3ccc(NS(=O)(=O)c4ccc(C)cc4)cc3C(=O)N([C@H](C)CO)C[C@H]2C)cc1,inactive
9,CC(=O)OC1CC23CC24CCC(OC2OCC(O)C(O)C2O)C(C)(C)C4CCC3C2(C)CC3OC4(CC(C)C3C12C)OC(O)C1(C)OC41 (configuration not stated),inactive
10,C[C@H]1CN([C@@H](C)CO)C(=O)Cc2cc(NC(=O)Nc3ccc(F)cc3)ccc2O[C@@H]1CN(C)C(=O)Nc1ccc(C(F)(F)F)cc1,inactive
11,CO[C@@H]1CN(C)C(=O)c2cc(NS(=O)(=O)CC(F)(F)F)ccc2OC[C@H](C)N(Cc2cccnc2)C[C@@H]1C,inactive
12,C[C@@H]1CCCCO[C@@H](CN(C)Cc2ccncc2)[C@@H](C)CN([C@@H](C)CO)C(=O)c2cc(NC(=O)CCC(F)(F)F)ccc2O1,inactive
13,Cn1ccc2ccc(CN)cc21,inactive
14,C[C@H](CO)N1C[C@H](C)[C@@H](CN(C)CC2CCCCC2)OCCCC[C@H](C)Oc2ccc(NS(=O)(=O)c3ccc(Cl)cc3)cc2C1=O,inactive
15,COc1ccc([Si](C)(C)[C@H]2[C@H](CCO)O[C@@]3(C(=O)N(Cc4ccccc4)c4ccc(N5C(=O)COc6ccccc65)cc43)[C@@H]2C)cc1,active
16,C[C@@H]1CN([C@H](C)CO)C(=O)c2cc(C3=CCCCC3)cnc2O[C@@H]1CN(C)C(=O)CN1CCOCC1,inactive
17,C[C@H](CO)N1C[C@H](C)[C@H](CN(C)Cc2ccc(Oc3ccccc3)cc2)Oc2ccc(NS(=O)(=O)c3ccccc3)cc2CC1=O,inactive
18,C[C@@H]1CN([C@H](C)CO)S(=O)(=O)c2ccc(C#Cc3ccccc3F)cc2O[C@@H]1CN(C)C(=O)Cc1cccnc1,inactive
19,C[C@@H]1CCCCO[C@@H](CN(C)CC2CC2)[C@H](C)CN([C@@H](C)CO)C(=O)c2cc(NC(=O)Nc3ccc(F)cc3)ccc2O1,inactive
20,CC(=O)c1ccccc1OC[C@@H](O)CN(CCO)CCO,inactive
21,C[C@H]1CN([C@@H](C)CO)C(=O)CCCn2cc(nn2)CO[C@@H]1CN(C)S(=O)(=O)c1ccc2ccccc2c1,inactive
22,COCC#Cc1cnc2c(c1)C(=O)N([C@H](C)CO)C[C@@H](C)[C@@H](CN(C)C(=O)CN1CCOCC1)O2,inactive
23,CN(C)CC(=O)N1CC(=O)N2[C@H](CO)[C@@H](c3ccc(C#Cc4cccnc4)cc3)[C@@H]2C1,inactive

row,Structure (SMILES),cytotoxicity call
1,Cc1noc(C)c1NC(=O)N(C)C[C@H]1OCCCC[C@H](C)Oc2ccc(NC(=O)c3ccccc3)cc2C(=O)N([C@@H](C)CO)C[C@@H]1C,inactive
2,Nc1nc(F)nc2c1ncn2[C@@H]1O[C@H](CO)[C@@H](O)[C@H]1O,active
3,COc1ccc(S(=O)(=O)N(C)C[C@@H]2Oc3ccc(NC(=O)CCN4CCOCC4)cc3C(=O)N([C@H](C)CO)C[C@@H]2C)cc1,inactive
4,C[C@H]1CN([C@@H](C)CO)C(=O)c2cc(NC(=O)Cc3cn(C)c4ccccc34)ccc2O[C@H]1CN(C)Cc1ccc(Cl)c(Cl)c1,inactive
5,COc1ccc(S(=O)(=O)Nc2ccc3c(c2)C(=O)N([C@H](C)CO)C[C@H](C)[C@@H](CN(C)Cc2ccc(Cl)c(Cl)c2)O3)cc1,inactive
6,CCc1nc(N)nc(N)c1-c1ccc(Cl)cc1,active
7,C[C@H]1CN([C@@H](C)CO)S(=O)(=O)c2ccc(C#Cc3ccncc3)cc2O[C@H]1CN(C)C(=O)c1ccncc1,active
8,CC(C)N1C[C@H](C)[C@@H](CN(C)Cc2ccc(Oc3ccccc3)cc2)Oc2c(NC(=O)c3ccccc3)cccc2C1=O,active
9,O=c1ccn([C@@H]2O[C@H](CO)[C@@H](O)[C@H]2O)c(=O)[nH]1,inactive
10,C[C@@H]1CN([C@H](C)CO)C(=O)c2c(c3ccccc3n2C)-c2ccccc2CO[C@@H]1CN(C)C(=O)Nc1ccc(-c2ccccc2)cc1,inactive
11,C[C@@H]1CN([C@@H](C)CO)C(=O)c2cc(NC(=O)C3CC3)ccc2O[C@@H]1CN(C)S(=O)(=O)c1ccc(Cl)cc1,inactive
12,O=C(C[C@@H]1C[C@@H]2c3cc(NC(=O)C4CCOCC4)ccc3O[C@@H]2[C@@H](CO)O1)NCc1cc(F)ccc1F,inactive
13,O=C(Nc1ccc2c(c1)[C@@H]1C[C@@H](CC(=O)N3CCc4ccccc4C3)O[C@@H](CO)[C@@H]1O2)C1CCOCC1,inactive
14,COc1ccc(S(=O)(=O)Nc2ccc3c(c2)C(=O)N([C@@H](C)CO)C[C@H](C)[C@H](CN(C)Cc2ccc(Oc4ccccc4)cc2)O3)cc1,inactive
15,C[C@@H]1CN([C@@H](C)CO)C(=O)c2ccccc2-c2ccccc2CO[C@@H]1CN(C)Cc1ccc(-c2ccccc2)cc1,inactive
16,COc1ccc(S(=O)(=O)Nc2ccc3c(c2)C(=O)N([C@H](C)CO)C[C@H](C)[C@@H](CN(C)CC2CCCCC2)OCCCC[C@@H](C)O3)cc1,inactive
17,C[C@@H]1CN([C@@H](C)CO)C(=O)c2cc(NS(=O)(=O)c3cccs3)ccc2O[C@H]1CN(C)Cc1ccc(Cl)c(Cl)c1,inactive
18,CCOC(=O)Cn1cnc2ccccc2c1=O,inactive
19,COC(=O)c1c[nH]c(=S)n1C,inactive
20,C[C@@H]1CN([C@H](C)CO)S(=O)(=O)c2ccc(-c3cncnc3)cc2O[C@H]1CN(C)C(=O)NC1CCCC1,inactive
21,C=CCOC(=O)N(C)C[C@H]1OCCCC[C@H](C)Oc2ccc(NC(=O)Nc3ccccc3)cc2C(=O)N([C@@H](C)CO[Si](C)(C)C(C)(C)C)C[C@H]1C,active
22,Cc1noc(C)c1S(=O)(=O)Nc1cccc2c1O[C@H](CN(C)S(C)(=O)=O)[C@H](C)CN([C@H](C)CO)C2=O,inactive
23,C[C@@H]1CN([C@@H](C)CO)C(=O)c2cccc(NC(=O)c3ccncc3)c2O[C@H]1CN(C)Cc1ccc(Oc2ccccc2)cc1,inactive

row,Structure (SMILES),cytotoxicity call
1,COCCNC(=O)C[C@H]1C[C@@H]2c3cc(NC(=O)Nc4ccc(C(F)(F)F)cc4)ccc3O[C@@H]2[C@H](CO)O1,inactive
2,Cc1ccc(S(=O)(=O)Nc2ccc3c(c2)C(=O)N([C@@H](C)CO)C[C@H](C)[C@@H](CN(C)C(=O)Nc2ccccc2)OCCCC[C@H](C)O3)cc1,active
3,C[C@@H]1CN([C@@H](C)CO)S(=O)(=O)c2ccc(-c3cncnc3)cc2O[C@H]1CN(C)C(=O)Cc1ccccc1,inactive
4,COc1ccc(S(=O)(=O)N(C)C[C@H]2OCCCC[C@@H](C)Oc3ccc(NC(=O)C4CCCCC4)cc3C(=O)N([C@@H](C)CO)C[C@H]2C)cc1,inactive
5,C[C@@H]1CN([C@H](C)CO)C(=O)c2cc(NC(=O)Nc3ccc(C(F)(F)F)cc3)ccc2O[C@@H](C)CCCCO[C@@H]1CN(C)S(=O)(=O)c1cn(C)cn1,inactive
6,COc1ccc2c(c1)/C(=N\O)C(=O)N2,inactive
7,C[C@@H]1CCCCO[C@@H](CN(C)CC2CC2)[C@H](C)CN([C@H](C)CO)C(=O)c2cc(NS(C)(=O)=O)ccc2O1,inactive
8,CCNC(=O)N1CCCC[C@@H]1CO,inactive
9,C[C@H]1CN([C@@H](C)CO)C(=O)Cc2cc(NC(=O)Cc3cn(C)c4ccccc34)ccc2O[C@@H]1CN(C)Cc1ccc(-c2ccccc2)cc1,inactive
10,COc1ccc(S(=O)(=O)Nc2ccc3c(c2)C(=O)N([C@@H](C)CO)C[C@H](C)[C@H](CN(C)S(=O)(=O)c2ccc(Cl)cc2)OCCCC[C@@H](C)O3)cc1,active
11,N[C@@H](Cc1ccc(Cl)cc1)C(=O)O,inactive
12,Cc1cn(CCN2CCN(c3ccccc3-c3cc(C#N)cc(C(=O)NCCCN4CCCC4)c3)CC2)c2ccccc12,active
13,CC(C)Cc1ccc(C(C)C(=O)O)cc1 (configuration not stated),inactive
14,C[C@@H]1CCCCO[C@H](CN(C)Cc2ccc(C(F)(F)F)cc2)[C@H](C)CN([C@H](C)CO)C(=O)c2cc(NC(=O)C3CCCCC3)ccc2O1,inactive
15,COc1ccc([Si](C)(C)[C@H]2[C@H](CCn3cc([C@H](O)c4ccccc4)nn3)O[C@@]3(C(=O)N(Cc4cccc(N5CCC5=O)c4)c4ccccc43)[C@@H]2C)cc1,inactive
16,COCC(=O)Nc1ccc2c(c1)C(=O)N(C)C[C@H](OC)[C@@H](C)CN(Cc1ccccc1OC)[C@@H](C)CO2,inactive
17,Cc1ccc(S(=O)(=O)N(C)C[C@H]2Oc3c(NS(C)(=O)=O)cccc3C(=O)N([C@@H](C)CO)C[C@@H]2C)cc1,inactive
18,Cc1cc(C)c2[nH]c3ccccc3c2n1,active
19,Cc1c(-c2ccc(C(N)=O)c3[nH]c4cc(C(C)(C)O)ccc4c23)cccc1-n1cnc2ccccc2c1=O,active
20,C[C@@H]1CN([C@@H](C)CO)C(=O)c2cc(NC(=O)Nc3ccccc3)ccc2O[C@H]1CN(C)S(=O)(=O)c1cn(C)cn1,inactive
21,COc1ccc(NC(=O)Nc2ccc3c(c2)C(=O)N([C@@H](C)CO)C[C@@H](C)[C@@H](CN(C)S(=O)(=O)c2ccccc2)OCCCC[C@@H](C)O3)cc1,inactive
